# Bioassay records (PubChem)
# An excerpt weighted towards active compounds, which were near 11% of everything screened.
# HTT aggregate = mutant huntingtin aggregation inhibition; AID 1688; 220,000 tested, 1.1% active; Potency, µM (series often up to 46.1 µM), for the others: top-dose activity change, negative = inhibition, actives largely listed as inhibitors; PC12 HttQ103-GFP aggregates, Acumen cytometry, 40 h; note: potency is the fitted concentration of half-maximal effect; % is set by controls: 0 for no effect and ±100 for the full control effect; nearly all actives have a fitted effect of over 60% in size
#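 Huntingtin Q103 exon 1–GFP aggregates in induced PC12 cells (100 nM tebufenozide) were quantified by cytometry from lysates, with compounds dosed in titration.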
# ALDH1A1 block = blocks purified human ALDH1A1 activity | Potency, µM (top dose mostly 75.3 µM), without a hit: at the highest dose activity, negative = inhibition, hits mostly inhibitors | 220,000 tested, 7.3% active | Purified ALDH1A1, NADH fluorescence, propionaldehyde substrate | P00352; active = well fitted inhibition curve with a large enough effect, not every such curve was filed as active; inconclusive = small, poorly fitted or top-dose-only effect, or another doubt; inactive = no such curve, though single readings can be large or run the other way;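 note: potency is the fitted concentration of half-maximal effect; plate controls were no enzyme wells and a reference inhibitor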
# HPGD inh = blocks human HPGD enzyme activity; P15428; purified HPGD, NADH fluorescence kinetic, PGE2 substrate; Potency, µM, for the others: top-dose activity change, negative = inhibition, hits mostly inhibitors; 150,000 tested, 4.3% active; AID 894; active = well fitted inhibition curve with a large enough effect, not every such curve was filed as active; inconclusive = small, poorly fitted or top-dose-only effect, or another doubt; inactive = no such curve, though single readings can be large or run the other way; note: potency is the fitted concentration of half-maximal effect; % is set by controls: 0 for no effect and ±100 for the full control effect
# Target sequence (P15428 whole entry, looked up): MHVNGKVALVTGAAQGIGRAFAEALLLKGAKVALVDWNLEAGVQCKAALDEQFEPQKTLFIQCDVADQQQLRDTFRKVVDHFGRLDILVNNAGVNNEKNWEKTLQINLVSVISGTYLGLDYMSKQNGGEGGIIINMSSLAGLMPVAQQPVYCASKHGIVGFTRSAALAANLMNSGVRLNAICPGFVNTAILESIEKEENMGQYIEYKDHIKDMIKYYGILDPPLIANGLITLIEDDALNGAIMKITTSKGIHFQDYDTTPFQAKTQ
#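 NADH formation kinetics: reaction with 30 uM PGE2 and 1 mM NAD+ (final), 20 nM enzyme, Tris-HCl pH 8 with Tween 20, after 15 min compound preincubation at room temperature. Fluorescence change, last versus first of five reads.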
# GoLoco inh red = RGS12 GoLoco-Gai1 interaction inhibition | AID 880 | P63096 | Potency, µM (top dose mostly 61.6 µM), for the others: at the top dose activity, negative = inhibition, most hits filed as inhibitors | Gai1:RGS12 GoLoco peptide FP, rhodamine, 10 min | 230,000 tested, 0.44% active; active = well fitted inhibition curve with a large enough effect, not every such curve was filed as active; inactive = no such curve, though single readings can be large or run the other way; note: potency is the fitted concentration of half-maximal effect; % is set by controls: 0 for no effect and ±100 for the full control effect; nearly all actives have a fitted effect of over 30% in size
# Target sequence (P63096 whole entry, looked up): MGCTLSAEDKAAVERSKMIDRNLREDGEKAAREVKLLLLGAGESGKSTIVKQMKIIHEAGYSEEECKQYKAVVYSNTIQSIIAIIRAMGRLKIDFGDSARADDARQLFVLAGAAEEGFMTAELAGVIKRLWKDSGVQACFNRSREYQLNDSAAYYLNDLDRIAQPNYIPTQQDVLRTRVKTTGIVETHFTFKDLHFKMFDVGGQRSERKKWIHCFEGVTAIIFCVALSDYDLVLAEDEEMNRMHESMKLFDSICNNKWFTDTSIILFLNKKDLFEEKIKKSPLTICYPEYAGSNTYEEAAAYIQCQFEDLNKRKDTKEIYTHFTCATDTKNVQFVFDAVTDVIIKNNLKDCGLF
# PNC inhibitor = blocks assembly of the perinucleolar compartment; 140,000 tested, 3.1% active; activity change (PNC), negative = inhibition, % at 10 µM; PC3M PTB-GFP, PNC prevalence imaging, 16 h; stronger effect = lower value;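 active = readout at or below -70, meaning at least 70% loss of cells showing the perinucleolar compartment, a nuclear body marking cancer cells; inconclusive = readout between -30 and a set limit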;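 note: plate controls were DMSO wells for no effect and camptothecin positive control wells for full effect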
#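 Read-out is percentage of cells bearing a perinucleolar compartment, from automated 20x imaging of fixed, Hoechst-stained PC3M PTB-GFP cells. Cells were seeded 4 h, then exposed 16 h to compound (23 nl of library stock) in duplicate plates.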
# HTT ATP protect = cytoprotection in Huntington HTT-Q103 PC12 cell model; PC12 HTT-Q103 induced, cytoprotection, ATP luminescence, 40 h; Potency, µM (highest dose often 56.4 µM), for inactives: cytoprotection (ATP increase), actives largely listed as activators; 230,000 tested, 0.14% active; AID 1471; note: potency is the fitted concentration of half-maximal effect; % of control where 0% means no effect; nearly all actives have a fitted effect of over 45% in size
#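 Compounds were screened for protection of PC12 cells against cell death after tebufenozide induction (100 nM final) of mutant Huntingtin exon 1 (Q103) fused to GFP.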
# * hit, by the source's call; ? = inconclusive; . = not tested or not shown; [ ] = dose if it differs, or a comment. Unless noted, calls come from the whole dose curve; as a rule, active = well fitted curve in the direction sought with a large enough effect; inconclusive = small, poorly fitted or top-dose-only effect, or another doubt; inactive = no such curve, though single readings can be large; an effect the other way counts as inactive or inconclusive.
SMILES,HTT aggregate,ALDH1A1 block,HPGD inh,GoLoco inh red,PNC inhibitor,HTT ATP protect
O=C1SC(SC(=Nc2ccccc2)Nc2ccccc2)C(=O)N1c1ccccc1 (stereo not given),15%,25µM*,-12%,-3%,-4,.
O=c1cc(O)nc(-c2ccccc2)s1,17%,0.79µM*,.,39%,.,.
CN(C)c1ccc(C(=S)NCc2ccco2)cc1,6%,5µM*,?,50%,-17,-14%[10 µM]
COc1ccc2[nH]cc(CCNc3cc(-c4cccnc4)ncn3)c2c1,.,?,.,3%,.,-33%
C=CC(C1=CC(=O)C(OC)=CC1=O)c1ccc(OC)cc1 (stereo not given),.,?,?,-30%,.,.
S=C(c1nc2ccccc2[nH]1)N1CCOCC1,-3%,13µM*,?,4%,?,0%[1.9 µM]
CC(=O)C1=C(C)Nc2ncnn2C1c1ccccc1Cl (stereo not given),6%,25µM*,.,.,-23,-5%
CC(C)c1ccccc1-n1cc[nH]c1=S,22%,10µM*,.,3%,.,12%[10 µM]
CC(C)C1Cc2[nH]c(=O)c(C(=O)O)cc2CO1 (stereo not given),?,?,?,-3%,-111*,-1%[0.074 µM]
O=C1/C(=C/c2ccccc2O)SC(=S)N1Cc1cccnc1,9%,7.5µM*,2.8µM*,56%,73,-28%[10 µM]
CNC(=O)c1[nH]cnc1C(=O)Nc1cccc(OC)c1,-2%,28µM*,-13%,3%,?,-11%[0.074 µM]
COc1ccc(CNC(=O)CCCNS(=O)(=O)c2cccc3nonc23)cc1,3.2µM*,14µM*,-6%,8%,-18,3.5µM*
N#Cc1c(SCC(N)=O)nc2c(c1-c1ccc(O)cc1)CCCC2,-13%,7.1µM*,-23%,-15%,?,-11%
CC12CC[C@@H]3c4ccc(OS(=O)(=O)O)cc4CC[C@H]3C1CCC2=O (stereo not given in full),.,-9%[20.9 µM],1%,11%[21.6 µM],.,1%[40.3 µM]
CCC(=O)[C@@]1(O)C(=O)N2C(=C3C(=O)OCCC31)N(Cc1ccccc1)C(C)=C(C(=O)OC)C2c1ccccc1 (stereo not given in full),.,11%[13.5 µM],.,.,.,-9%[10 µM]
CC(C)N1C(=O)S/C(=C/c2ccccc2OCc2ccc(C(=O)O)cc2)C1=O,-3%,?,.,12%,.,-43%
CC(C)CN(C)Cc1c(C(=O)N2CCc3ccccc3C2)nc2ccc(Cl)cn12,-27%,7.9µM*,.,-6%,.,-54%
COc1ccc(CCNC(=O)NC23CC4CC(CC(C4)C2)C3)cc1,-15%,?,1%,0%,21,1%
CC(O)c1nc2ccccc2n1CCCCOc1ccccc1 (stereo not given),9%[9.22 µM],-6%,.,7%,.,-1%[10 µM]
OC(c1ccc(Cl)cc1)c1nnc(-c2ccccc2)o1 (stereo not given),-23%,0%,18µM*,8%,-7,0%
Cc1c(-n2c(SC(C)C(=O)NC(N)=O)nc3ccccc3c2=O)c(=O)n(-c2ccccc2)n1C (stereo not given),15%,5%,.,6%,.,-11%
CCOC(=O)C(=CNCC(=O)OC)C(=O)OCC,6%,4%,-4%,-5%,2,11%[10 µM]
O=C1C(=Cc2ccco2)C(=O)c2ccccc21,?,13µM*,-24%,-6%,32,?
Cn1c(=O)c2c(nc(CN3CCN(C(=O)c4ccco4)CC3)n2Cc2ccc(Cl)cc2)n(C)c1=O,15%,14µM*,-6%,6%,?,4%
Cc1ccc(C(=O)OCn2nnc3ccccc3c2=O)cc1[N+](=O)[O-],-13%,?,.,1%,.,-33%
SMILES,HTT aggregate,ALDH1A1 block,HPGD inh,GoLoco inh red,PNC inhibitor,HTT ATP protect
CN(CC(=O)NCCc1ccccc1)S(=O)(=O)c1ccccc1,15%,21%,.,2%,.,.
NS(=O)(=O)c1ccc(NC(=S)NC2CCCC2)cc1,3%,?,14µM*,-5%,6,.
CC(=O)N1CCCc2cc(S(=O)(=O)Nc3ccc(C)cc3C)ccc21,-9%,?,-7%,1%,?,.
O=S(=O)(CCN1CCN(C(c2ccccc2)c2ccccc2)CC1)C(F)(F)F,?,0.35µM*,-6%,-10%,27,?
Cc1ccc(O)c(C(=O)c2cnc3onc(-c4ccc(F)cc4)c3c2)c1,-5%,14µM*,13µM*,15%,-21,.
CCOC(=O)C1=C(N)OC2=C(C(=O)CC(C)(C)C2)C1c1cc(CSc2nnnn2C)cs1 (stereo not given),8%,1µM*,.,30%,.,-59%
O=C(Nc1nc(=S)ss1)c1ccc(Cl)cc1Cl,4%,6.3µM*,22µM*,-5%,21,-10%
O=S(=O)(NCC(c1cccnc1)N1CCOCC1)c1ccccc1 (stereo not given),4%,25µM*,.,5%,.,6%
CCCCCCCCCCCCCC(=O)N[C@@H](C)[C@H](O)c1ccccc1,.,0%,-11%,-1%,.,-4%
COc1ccc(CNC(=O)[C@H](C)[C@H]2C[C@]2(C)[C@H](NC(=O)OCc2ccccc2)c2ccccc2)cc1OC,.,3.5µM*,-10%,1%,.,-13%
CCOc1cc(NS(=O)(=O)c2ccccc2)c(OCC)cc1NC(=O)c1ccco1,24%,7.9µM*,-12%,5%,41,-30%
Cc1ccc2nc(C)c(C(=O)N/N=C/c3cccs3)n2c1,0%,?,-11%,12%,-12,-1%[10 µM]
CCOC(=O)c1cc(-c2ccccc2)n(CC(=O)Nc2cccc(OC)c2)c1C,-15%,9%,-5%,8%,?,-17%[10 µM]
Cc1onc(-c2ccccc2Cl)c1C(=O)Nc1cnn(Cc2ccccc2)c1,-14%,-6%,-12%,7%,16,14%[10 µM]
CC(=O)CCc1oc2c([N+](=O)[O-])cccc2c1-c1ccc(C)o1,3%[9.22 µM],?,.,-9%,.,-13%[10 µM]
O=C(c1cccc(Cl)c1)N1CCN(c2ccccn2)CC1,4%,?,-12%,3%,19,5%
CC(C)Oc1ccc(N2CC(C(=O)NC3=NCCS3)CC2=O)cc1 (stereo not given),-5%[9.22 µM],5%,.,5%,.,-17%[10 µM]
Cc1ccc(-c2nc(N3CCOCC3)sc2C(=O)N2CCCCC2)cc1,4%,7.9µM*,0%,-1%,24,-14%[10 µM]
O=C(NCc1ccccc1)C1=C[C@@H](C2CC2)C[C@@H](OCc2ccc(CO)cc2)O1,13%[9.22 µM],11µM*,.,-3%,.,12%[10 µM]
O=C(CN1C(=O)C2C3C=CC(C3)C2C1=O)N1CC=C(c2ccccc2)CC1 (stereo not given),-13%,-11%,-6%,8%,64,-4%
COCCn1c(SCC(=O)c2ccc3c(c2)OCCO3)nnc1C(C)C,7%,10µM*,-9%,-4%,6,-10%[10 µM]
CCCCc1ccc(S(=O)(=O)NCCc2ccncc2)cc1,?,-4%,-2%,7%,27,20%[10 µM]
Cc1cccc(-c2cccc(-c3cc(=O)oc4cc5c(cc34)OCO5)c2)c1,.,?,?,15%[88.7 µM],.,-94%
